Assay results from PubChem BioAssay (NCI).
“And” between values parts separate entries of the source, which are not always exact repeats. Equal entries are not always repeated. The panel holds about 83,000 compounds, 20% with a hit somewhere; the sample as a whole holds those more often.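 Step 1: grow cells in 96-well plates. Step 2: add test compound at a single concentration. Step 3: incubate 48 h. Step 4: record percent growth.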 Unmarked numbers belong to inactive results. The source made the active and inactive calls. Rule for the calls: active = growth percent below 10; inactive = the rest.

Each compound was assayed on MDA-MB-468 breast (assay: NCI-60 one-dose screen, 48 h (100 = growth as untreated, 0 = no growth, -100 = all killed)). Settings: 10 µM unless noted.

| SMILES | growth |
| --- | --- |
| COc1ccc2nc(SCC(=O)Nc3ccccc3C)[nH]c2c1 | 98% |
| Brc1cccc(/C=N/Nc2nc(N/N=C/c3cccc(Br)c3)nc(N3CCOCC3)n2)c1 | 1.09% (active) |
| COc1ccc(/C=C/C(=O)c2ccc(-n3cc(CN4CCN(c5cc6c(cc5F)c(=O)c(C(=O)O)cn6C5CC5)CC4)nn3)cc2)cc1 | 26.3% |
| CCn1nc(-c2ccccn2)c2cccnc2c1=S | 48.8% |
| C(=N\Nc1nnc2n1N=C(c1ccccc1)CS2)/c1ccc(OCc2ccccc2)cc1 | 88.9% |
| Cc1ccc(C[P+](c2ccccc2)(c2ccccc2)c2ccccc2)cc1 | -12.9% (active) |
| COc1ccc(Br)c(C=O)c1 | 84.5% |
| C=CCn1c(SCC(=O)c2ccc(Br)cc2)nnc1-c1c[nH]c2ccccc12 | 86.9% |
| O=C1/C(=C2\SC(=S)N(C3CC3)C2=O)SC(=S)N1C1CC1 | 88.7% |
| FC(F)(F)c1ccc(-c2cnc(-c3nn[nH]n3)nc2NC2CCCCCC2)cc1 | 68.5% [50 µM] |
| Cc1cnc([C@]23CC[C@@H](C)[C@H](C)[C@H]2C2=CC[C@@H]4[C@@]5(C)Cc6c([nH]c7ccccc67)C(C)(C)[C@@H]5CC[C@@]4(C)[C@]2(C)CC3)o1 | 90.6% [100 µM] |
| COC(=O)[C@H](C)NC(=O)[C@@H]1CCCN1C(=O)CNC(=O)[C@H](C)N | 98.7% |
| C#CCN1C(=O)/C(=c2\sc3n(c2=O)NC2C(N=3)N(CC)C(=O)N2CC)c2ccccc21 (stereo unspecified) | 10.8% |
| CCCC[n+]1ccc(SCC(=O)n2ccc3ccccc32)c2ccccc21 | 52.1% |
| CCN(CCNS(C)(=O)=O)c1ccc(N)c(C)c1 | 56.5% and 69.7% |
| Cn1ccc(Nc2nccc(Oc3ccc(C(=O)Nc4cccc(F)c4)c(Cl)c3)n2)c1 | -12.3% (active) |
| CN(C)c1ccc(N=Nc2ccc3ccccc3c2)cc1 | 5.06% (active) |
| N=S(=O)(NC(=O)c1ccc(Cl)cc1Cl)c1ccc(Br)s1 (stereo unspecified) | 92.8% |

| SMILES | growth |
| --- | --- |
| COc1cc([N+](=O)[O-])c2ncccc2c1O | 95.1% |
| O=C1/C(=C/c2ccc([N+](=O)[O-])cc2)SC(=Nc2ccccc2)N1Nc1ccccc1 | 87.8% |
| Cn1cc(-c2noc(C(=O)c3cn(C)c4ncccc34)n2)c2ccccc21 | -9.42% (active) |
| C[C@@H](CO)[C@@H]1CC[C@]2(C(=O)N3CCN(C)CC3)CC[C@]3(C)[C@H](CC[C@@H]4[C@@]5(C)CC[C@H](O)C(C)(C)[C@@H]5CC[C@]43C)[C@@H]12 | 61% |
| CN(C)CCCN(Cc1ccccc1O)C(=S)Nc1ccc(Cl)cc1 | 89.6% |
| Cc1ccc(S(=O)(=O)Nc2ccc3cc([N+](=O)[O-])ccc3c2[N+](=O)[O-])cc1 | 54% and 88.5% |
| O=C1OCC2=C1C(c1cccc(C(F)(F)F)c1)c1cc3c(cc1N2CCO)OCCO3 (stereo unspecified) | 13.5% |
| O=C(O)CCC(=O)c1ccc(C2CCCCCC2)cc1 | 105% |
| CC(=O)[C@@H]1CC[C@]2(C(=O)n3ccnc3)CC[C@]3(C)[C@H](CC[C@@H]4[C@@]5(C)Cc6c([nH]c7ccccc67)C(C)(C)[C@@H]5CC[C@]43C)[C@@H]12 | 90.8% |
| CN1CCN(CC(=O)Nc2nc(-c3cccc(NS(=O)(=O)c4cccc5c(N(C)C)cccc45)c3)cs2)CC1 | 38.7% |
| O=S(=O)(Oc1ccc(-c2cn3ccoc3n2)cc1)C1CCCCC1 | 92.3% |
| OCCN1CCN(c2nc(Nc3ccc(-c4nc5ccccc5[nH]4)cc3)c3cn[nH]c3n2)CC1 | -82.3% (active) |
| COc1ccc(/C=C2\COc3ccc(O)c(O)c3C2=O)c(OC)c1OC | 7.7% (active) |
| CCCCC(CC#N)(CCC)CCC | 112% |
| O=C(Nc1cccc(-c2ccc(Cl)c(C(F)(F)F)c2)c1)C1CCN(Cc2cccc3cccnc23)CC1 | -5.03% (active) |
| Cc1ccc(-c2nc(N3CCCNCC3)c3oc(-c4ccccc4)nc3n2)cc1 | -76.2% (active) |
| Cn1c(/C(C#N)=C/c2ccc3ccccc3c2)cc2ccccc21 | -3.16% (active) |
| Nc1nc(Nc2ccccc2SSc2ccccc2Nc2nc(N)nc(-c3cccs3)n2)nc(-c2ccsc2)n1 | 115% |
